Experimental data: PubChem BioAssay
Activity calls are given as the source filed them.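 How the source made its calls: active means thallium flux through the channel raised or lowered by more than 3 SD from vehicle-only wells, actives on both sides; inactive means the rest.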

Tests used:
Assay in all cases: BK channel mutant inhibitors and activators – cell-based, U2OS BacMam, thallium flux, beta subunits, selectivity assay, profiling panel (AID 1259406);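 further: initial slope of Thallos dye fluorescence rise after thallium is added; log ratio against the mean of 0.3% DMSO vehicle wells on the same plate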
[1] = test system: F380Y/beta2Delta; details: U2OS BacMam BK variants, at 30 µM
[2] = test system: F380Y/beta4; details: U2OS BacMam BK variants, at 30 µM
[3] = molecular target: Calcium-activated potassium channel subunit alpha-1 (Homo sapiens) + Leucine-rich repeat-containing protein 26 (Homo sapiens) (UniProt Q12791+Q2I0M4); details: U2OS BacMam BK variants, F380Y/Slo1WT/gamma1, at 30 µM
Chain of Calcium-activated potassium channel subunit alpha-1 (Homo sapiens) + Leucine-rich repeat-containing protein 26 (Homo sapiens) (Q2I0M4 whole entry, looked up, one chain of several): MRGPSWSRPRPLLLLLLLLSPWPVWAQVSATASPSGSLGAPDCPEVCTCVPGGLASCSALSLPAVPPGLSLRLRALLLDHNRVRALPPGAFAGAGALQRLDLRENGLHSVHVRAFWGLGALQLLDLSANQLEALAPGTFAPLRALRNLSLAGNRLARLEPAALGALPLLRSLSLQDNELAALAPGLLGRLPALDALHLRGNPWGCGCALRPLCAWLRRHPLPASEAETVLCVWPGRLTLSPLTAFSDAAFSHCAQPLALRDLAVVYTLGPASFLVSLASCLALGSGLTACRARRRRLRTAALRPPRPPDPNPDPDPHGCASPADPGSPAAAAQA

[4] = test system: R275C; details: U2OS BacMam BK variants, at 30 µM
[5] = test system: R275C/beta1; details: U2OS BacMam BK variants, at 30 µM
[6] = test system: R275C/beta2Delta; details: U2OS BacMam BK variants, at 30 µM
[7] = test system: R275C/beta4; details: U2OS BacMam BK variants, at 30 µM
[8] = test system: R275C/Slo1WT/beta2; details: U2OS BacMam BK variants, at 30 µM

Measured: log fold change Tl+ flux

CN1CCC(=C2c3ccccc3CC(=O)c3sccc32)CC1
inactive: [1] 0.00285 | [2] 0.0281 | [3] 0.0191 | [4] -0.082 | [5] 0.0422 | [6] 0.0873 | [7] 0.0237 | [8] 0.0313

CCOC(=O)C1=C(C)NC(C)=C(C(=O)OC)C1c1cccc(Cl)c1Cl (stereo not drawn)
active: [1] -0.162 | [2] -0.261
inactive: [3] 0.00637 | [4] -0.00728 | [5] -0.0274 | [6] 0.0156 | [7] 0.114 | [8] -0.0293

COCc1c(C(C)C)nc(C(C)C)c(/C=C/[C@@H](O)C[C@@H](O)CC(=O)O)c1-c1ccc(F)cc1
inactive: [4] 0.0107 | [8] 0.0728
active: [1] 0.143 | [2] 0.268 | [3] 0.103 | [5] 0.391 | [6] 0.192 | [7] 0.207

CNS(=O)(=O)Cc1ccc2[nH]cc(CCN(C)C)c2c1
inactive: [1] 0.0184 | [2] 0.00469 | [3] -0.0149 | [4] 0.0314 | [5] -0.0158 | [6] 0.00098 | [7] -0.0449 | [8] 0.0327

OCc1cccnc1
inactive: [1] 0.033 | [2] 0.017 | [3] -0.0204 | [4] -0.0301 | [5] -0.00726 | [6] -0.015 | [7] -0.00528 | [8] 0.0162

CCN(CC)CC1CCCCN1CC(=O)N1c2ccccc2C(=O)Nc2cccnc21 (stereo not drawn)
inactive: [1] 0.0497 | [2] -0.01 | [3] 0.0283 | [4] -0.0778 | [5] 0.0108 | [6] 0.0199 | [7] 0.0303 | [8] 0.0393

N#Cc1ccc(C(c2ccc(C#N)cc2)n2cncn2)cc1
inactive: [1] 0.0563 | [2] 0.0185 | [3] 0.0131 | [4] -0.0506 | [5] -0.0148 | [6] -0.0137 | [7] -0.0251 | [8] 0.00776

Cc1c(O)cccc1C(=O)N[C@@H](CSc1ccccc1)[C@H](O)CN1C[C@H]2CCCC[C@H]2C[C@H]1C(=O)NC(C)(C)C
active: [5] 0.237
inactive: [1] -0.0274 | [2] 0.0671 | [3] 0.0165 | [4] -0.105 | [6] -0.0795 | [7] -0.0349 | [8] -0.0218

CN1CCC(=C2c3ccccc3C=Cc3ccccc32)CC1
active: [1] 0.14 | [2] 0.137 | [5] 0.194 | [6] 0.144 | [7] 0.0955
inactive: [3] -0.0742 | [4] -0.0182 | [8] 0.0256

C[C@H]1COc2c(C3(N)CC3)c(F)cc3c(=O)c(C(=O)O)cn1c23
inactive: [1] -0.0452 | [2] -0.037 | [3] 0.00396 | [4] -0.0195 | [5] -0.0326 | [6] -0.0136 | [7] -0.0013 | [8] -0.0265

CC(C)c1ccc2oc3nc(N)c(C(=O)O)cc3c(=O)c2c1
inactive: [1] 0.00122 | [2] 0.0364 | [3] 0.0473 | [4] -0.0223 | [5] -0.0119 | [6] 0.0807 | [7] -0.00203 | [8] 0.0208

Nc1ccn([C@H]2CC[C@@H](CO)O2)c(=O)n1
inactive: [1] -0.0145 | [2] 0.0289 | [3] 0.0157 | [4] -0.0969 | [5] -0.00164 | [6] -0.00877 | [7] 0.00428 | [8] 0.0272

Nc1nc(N)nc(-c2cc(Cl)ccc2Cl)n1
inactive: [1] -0.0416 | [2] -0.00342 | [3] -0.0223 | [4] -0.0835 | [5] -0.0137 | [6] -0.0163 | [7] -0.0246 | [8] -0.0527

CC(C)(C)NC(=O)[C@@H]1CN(Cc2cccnc2)CCN1C[C@@H](O)C[C@@H](Cc1ccccc1)C(=O)N[C@H]1c2ccccc2C[C@H]1O
inactive: [1] -0.0728 | [2] -0.0768 | [3] 0.0169 | [4] -0.0278 | [5] -0.00667 | [6] -0.0261 | [7] 0.0581
active: [8] 0.101

COc1ccccc1N1CCN(CC(O)COc2cccc3ccccc23)CC1 (stereo not drawn)
active: [2] -0.114 | [5] 0.198 | [7] 0.167
inactive: [1] -0.0539 | [3] 0.00615 | [4] -0.067 | [6] -0.0952 | [8] -0.0505

O=C1CC2(CCCC2)CC(=O)N1CCCCN1CCN(c2ncccn2)CC1
inactive: [1] 0.0619 | [2] 0.0587 | [3] 0.00932 | [4] 0.00417 | [5] 0.0329 | [6] -0.0367 | [7] 0.0017 | [8] -0.02

COc1cc2c(cc1OC)C(=O)C(CC1CCN(Cc3ccccc3)CC1)C2 (stereo not drawn)
inactive: [1] 0.0718 | [2] 0.0262 | [3] -0.0241 | [4] -0.0742 | [5] 0.0129 | [6] -0.0194 | [7] 0.00155 | [8] 0.0243

CCOC(=O)c1ncn2c1CN(C)C(=O)c1cc(F)ccc1-2
inactive: [1] -0.0461 | [2] -0.0546 | [3] -0.0345 | [4] 0.00689 | [5] 0.00279 | [6] 0.0168 | [7] 0.000313 | [8] 0.022

Clc1ccc2nsnc2c1NC1=NCCN1
inactive: [1] -0.0575 | [2] -0.0136 | [3] 0.00637 | [4] 0.0392 | [5] 0.0375 | [6] -0.063 | [7] 0.0661 | [8] 0.00517

COc1ccc(CC2c3cc(OC)c(OC)cc3CC[N+]2(C)CCC(=O)OCCCCCOC(=O)CC[N+]2(C)CCc3cc(OC)c(OC)cc3C2Cc2ccc(OC)c(OC)c2)cc1OC (stereo not drawn)
inactive: [1] -0.00992 | [3] -0.0136 | [4] -0.0147 | [5] 0.0284 | [6] -0.0198

NCC1CCC(C(=O)Oc2ccc(CCC(=O)O)cc2)CC1 (stereo not drawn)
inactive: [1] -0.0278 | [2] -0.00261 | [3] 0.0182 | [4] -0.0458 | [5] 0.036 | [6] 0.00228 | [7] -0.0367 | [8] -0.00395

COc1cc(OC)c(C(=O)CCCN2CCCC2)c(OC)c1
inactive: [1] -0.00493 | [2] -0.0142 | [3] 0.0079 | [4] 0.0465 | [5] 0.0151 | [6] 0.0392 | [7] 0.0301 | [8] 0.0326

NC1CCN(c2nc3c(cc2F)c(=O)c(C(=O)O)cn3-c2ccc(F)cc2F)C1 (stereo not drawn)
inactive: [1] -0.101 | [2] 0.00828 | [3] 0.0186 | [4] -0.0155 | [5] -0.00647 | [6] -0.0395 | [7] -0.0109 | [8] 0.0163

CCN1CC(CCN2CCOCC2)C(c2ccccc2)(c2ccccc2)C1=O (stereo not drawn)
inactive: [1] -0.000818 | [2] 0.03 | [3] -0.0552 | [4] -0.0141 | [5] -0.00917 | [6] 0.0055 | [7] 0.000738 | [8] -0.0334

COc1ccc2nc(S(=O)Cc3ncc(C)c(OC)c3C)[nH]c2c1 (stereo not drawn)
inactive: [1] 0.0168 | [2] 0.00709 | [3] 0.0324 | [4] 0.00389 | [5] 0.0492 | [6] 0.00389 | [7] 0.0199 | [8] 0.0436

CN(C)CCCSc1ccccc1NC(=O)/C=C/c1ccccc1
inactive: [1] 0.0654 | [3] 0.0123 | [4] 0.063 | [5] 0.0477 | [6] 0.0394

CC1(C)S[C@@H]2[C@H](N=CN3CCCCCC3)C(=O)N2[C@H]1C(=O)O
inactive: [1] -0.0627 | [2] -0.00589 | [3] -0.0112 | [4] 0.00945 | [5] 0.0251 | [7] -0.0211 | [8] -0.0045
active: [6] 0.116

Cc1nc2ccc(CN(C)c3ccc(C(=O)N[C@@H](CCC(=O)O)C(=O)O)s3)cc2c(=O)[nH]1
inactive: [1] -0.00369 | [2] 0.0379 | [3] -0.00311 | [4] -0.0146 | [5] 0.00396 | [6] -0.00877 | [7] -0.00369 | [8] -0.0401

Brc1c(NC2=NCCN2)ccc2nccnc12
inactive: [1] -0.06 | [2] -0.0578 | [3] -0.0163 | [4] -0.0123 | [5] 0.0524 | [6] -0.0061 | [7] 0.0292 | [8] 0.0556

Cc1[nH]cnc1CN1CCc2c(c3ccccc3n2C)C1=O
inactive: [1] -0.0209 | [2] -0.0392 | [3] 0.00572 | [4] -0.066 | [5] 0.0308 | [6] -0.0141 | [7] 0.0279 | [8] 0.0535

CC(=O)O[C@H]1C[C@@H]2CC[C@@H]3[C@H](CC[C@@]4(C)[C@H]3C[C@H]([N+]3(C)CCCCC3)[C@@H]4OC(C)=O)[C@@]2(C)C[C@@H]1N1CCCCC1
active: [4] -0.114
inactive: [1] 0.00769 | [2] 0.00267 | [3] -0.00222 | [5] 0.00114 | [6] -0.0355 | [7] 0.018 | [8] 0.0408

Nc1nnc(-c2cccc(Cl)c2Cl)c(N)n1
inactive: [1] -0.0167 | [2] -0.0171 | [3] 0.000443 | [4] 0.00303 | [5] 0.00854 | [6] 0.0465 | [7] -0.0247 | [8] -0.000749

CNCC(O)c1ccc(O)c(O)c1 (stereo not drawn)
inactive: [1] 0.0367 | [2] -0.0084 | [3] 0.0503 | [4] 0.0399 | [5] -0.0203 | [6] -0.0287 | [7] -0.0313 | [8] -0.0974

c1cnc(N2CCN(Cc3ccc4c(c3)OCO4)CC2)nc1
inactive: [1] -0.0184 | [3] 0.0386 | [4] -0.0353 | [5] 0.0391 | [6] -0.006
